High-throughput results: PubChem BioAssay, National Center for Advancing Translational Sciences (NCATS)
TRPV1 potentiator: HTS Assay for Compounds that Act as Potentiators of the Vanilloid Receptor 1 | Transient receptor potential cation channel subfamily V member 1 (Homo sapiens), Q8NER1 | AID 540277, 2011 | 320,000 compounds, 0.02% hits | potentiation, % at 8.33 µM | TRPV1-expressing cells, Fluo-8 calcium influx, capsaicin EC20 potentiation; in the data active = potentiation above about 80%; inconclusive = between about 30% and that limit
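Fluo-8 calcium influx in TRPV1-expressing cells, kinetic read (ex 480/em 520 nm). Compound added and read 3 min for agonist activity, followed by capsaicin at EC20 final and 2 min further read for enhancement.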
KCNH2 3.1 block: qHTS for Inhibitors of KCHN2 3.1: Mutant qHTS | U2OS KCNH2 3.1, thallium flux FluxOr; stronger effect = lower value | Potassium voltage-gated channel subfamily H member 2, brain isoform KCNH2 3.1 (human) | 340,000 compounds, 0.95% hits | activity change, % (tested at about 1.8 µM);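 active = maximum activity change below -70%; inconclusive = maximum activity change from -70% to -50%; inactive = maximum activity change above -50%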;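 note: thallium influx rate constant from kinetic fluorescence after stimulation buffer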
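Thallium flux read-out: FluxOr dye with Red40 quencher in HBSS/HEPES, 45 min at RT. Rate constants from kinetic reads were normalized to positive and negative DMSO controls. Cells: U2OS virally expressing the 3.1 isoform.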
hERG WT inh: qHTS for Inhibitors of KCHN2 3.1: Wildtype qHTS | 340,000 compounds, 0.37% hits | U2OS, BacMam KCNH2, thallium flux FluxOr; stronger effect = lower value | activity change, % at 1.84 µM;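 active = maximum activity change below -70%; inconclusive = maximum activity change between -70% and -50%; inactive = maximum activity change above -50%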
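U2OS cells transduced with wild-type KCNH2 virus are loaded with FluxOr dye for 45 min, and thallium flux is measured in kinetic reads before and after stimulation buffer. Rate constants are normalized to DMSO controls.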
TRPML1 ag: qHTS for Agonists of the Human Mucolipin Transient Receptor Potential 1 (TRPML1); Mucolipin-1 (Homo sapiens), Q9GZU1; TRPML1-expressing cells, Ca2+ dye fluorescence, FDSS; activation, % (test concentration not listed); 410,000 compounds, 0.12% hits; in the data active = activation above about 50%; inconclusive = mostly about 30% to 49%
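Cells: TRPML1-DL, 1X Tet inducer, ~16 h at 37 degrees C/5% CO2. Dye: ABD Ca8 no-wash + quencher, 45-90 min RT. Read: 10 s baseline, compound add, 110 s agonist phase; 54-4 EC80 (4uM final), 110 s antagonist phase.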
TRPML1 blocker: qHTS for Inhibitors of the Human Mucolipin Transient Receptor Potential 1 (TRPML1) | activity change, negative = inhibition, % (test concentration not listed) | TRPML1-inducible cells, Ca2+ dye fluorescence, FDSS; stronger effect = lower value; inhibition of EC80 agonist-evoked calcium signal | 390,000 compounds, 0.02% hits | Mucolipin-1 (Homo sapiens), Q9GZU1; in the data active = activity change below about -50%; inconclusive = between about -30% and that limit;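 note: stimulus is agonist 54-4 at its EC80 concentration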
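Tet-induced TRPML1-DL cells loaded with Ca8 no-wash calcium dye were read kinetically on FDSS. Compound addition was followed by EC80 agonist 54-4 (4 uM final); inhibition was read over 110 s.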
TRPV1 ag: HTS Assay for Compounds that Act as Agonists of the Vanilloid Receptor 1. TRPV1-expressing cells, Fluo-8 calcium influx, agonist mode. activation, % at 8.33 µM. 320,000 compounds, 0.19% hits. AID 540275, 2011; in the data active = activation above about 80%; inconclusive = between about 30% and that limit
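Fluo-8 calcium influx in TRPV1-expressing cells, kinetic read (ex 480/em 520 nm). Compound added and read 3 min for agonist activity, followed by capsaicin at EC20 final and 2 min further read for enhancement.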
A number is an active result; - = inactive; ? = inconclusive; . = no result given. Only some compounds are listed: those with a hit (about 1.3% of all), similar ones and a draw of the others.

SMILES	TRPV1 potentiator	KCNH2 3.1 block	hERG WT inh	TRPML1 ag	TRPML1 blocker	TRPV1 ag
O=C(Nc1ccc(N2CCCC2)cc1)c1cccc(Cl)c1Cl	-	-	-	-	-	81
CN(C)c1ccc(-c2c(C3C4C=CCCC4(C)C(=O)N3Cc3ccccc3)ccc3ccccc23)cc1 (configuration not stated)	.	.	.	-	-	.
CC(C)c1ccc(CNNC(=O)c2ccccc2)cc1	-	-	-	-	-	83
Cc1[nH]c(-c2ccc(F)cc2)cc1C(=O)N1CCN(c2ccc(Cl)cc2)CC1	-	?	.	.	.	-
C#CCNC(=O)c1ccc(OCc2ccccc2)cc1Cl	-	-	-	-	-	?
Cc1ccc(NC(=O)c2oc3ccccc3c2NC(=O)C2CC2)cc1	-	-	-	-	-	?
COC(=O)c1ccccc1NC(=O)c1ccc2nc(Cc3ccccc3)oc2c1	.	.	.	-	-	.
CCN(CC)S(=O)(=O)c1ccc(S(=O)(=O)N2CCCC2)cc1	-	-	-	-	-	-
Cc1ccc(/C=C/C(=O)N2CCC(c3nc4ccccc4o3)CC2)cc1	.	.	.	-	-	.
CCOCCCN(CCC#N)S(=O)(=O)c1ccc(S(=O)(=O)N2CCCC2)cc1	-	-	-82	-	-	-
OCCC1CN(Cc2ccc(F)cc2Cl)CCN1CCc1ccccc1 (configuration not stated)	-	-72.1	-	-	-	-
COc1ccc(CN2C3CCC2CC(NC(=O)c2cccc(F)c2)C3)cc1 (configuration not stated)	-	-84.2	-	-	-	-
CC(C)(C)c1ccc(C(=O)Nc2ccc(S(N)(=O)=O)cc2)cc1	-	-	-	-	-	86
O=C(N/N=C/c1ccc2c(c1)OCO2)c1ccc2c(c1)OCO2	-	-	-	-	-	?
Cc1ccccc1NC(=O)c1cc([N+](=O)[O-])ccc1NCCN1C(=O)CCC1=O	-	-159	-	-	-	-
O=C(NCCCl)c1ccc(OCc2ccccc2)cc1Cl	-	-113	-	-	-	-
NNC(=O)c1cccn(Cc2ccc(Cl)cc2Cl)c1=O	-	-	-88	-	-	-
C=CCOc1ccccc1CN1CCC(Oc2cc(C(=O)NC3CC3)ccc2OC)CC1	-	-77	-99	-	-	-
Cc1cccc(CC2S/C(=N/N=C/c3ccco3)N(c3ccccc3)C2=O)c1 (configuration not stated)	-	-104	-	-	-	-
COc1ccc(C2N(C(C)=O)CCN2S(=O)(=O)c2ccc(C)cc2)cc1 (configuration not stated)	-	-	-	-	-	-
CN1CCN(CCOC2Cc3ccccc3Sc3ccc(Cl)cc32)CC1 (configuration not stated)	-	-91.2	?	-	-	-
CCn1ccc2cc(S(=O)(=O)N3CCCN(C(=O)NCC(=O)OC)CC3)ccc21	.	.	.	-	-	.
CCOc1ccc(OCCOCCNCCOC)cc1	-	-	-	59.8	-	-
S=C(NCc1ccccc1)NCc1ccc(CNC(=S)NCc2ccccc2)cc1	-	-	-	-	-	?
Cc1cc(CNC(=O)c2cc(Br)ccc2Cl)nn1C	-	-	-	-	-	-
Cc1csc[n+]1CC(=O)c1ccc(I)cc1	.	.	.	-	.	.
Cc1nc([N+](=O)[O-])cn1CC(O)c1ccc2c(c1)OCCO2 (configuration not stated)	.	.	.	-	.	.
